Experimental findings from ChEMBL document CHEMBL1961873, “Compounds: GSK PKIS; Assays: Nanosyn kinase panel” (2012) are described below.

Experiment [1] addresses Ribosomal protein S6 kinase alpha-6 (Homo sapiens) (UniProt Q9UK32). As to conditions: at 1 µM.
The target in experiment [2] is T1, Serine/threonine-protein kinase Sgk1 (Homo sapiens) (UniProt O00141).
T1 sequence (whole entry): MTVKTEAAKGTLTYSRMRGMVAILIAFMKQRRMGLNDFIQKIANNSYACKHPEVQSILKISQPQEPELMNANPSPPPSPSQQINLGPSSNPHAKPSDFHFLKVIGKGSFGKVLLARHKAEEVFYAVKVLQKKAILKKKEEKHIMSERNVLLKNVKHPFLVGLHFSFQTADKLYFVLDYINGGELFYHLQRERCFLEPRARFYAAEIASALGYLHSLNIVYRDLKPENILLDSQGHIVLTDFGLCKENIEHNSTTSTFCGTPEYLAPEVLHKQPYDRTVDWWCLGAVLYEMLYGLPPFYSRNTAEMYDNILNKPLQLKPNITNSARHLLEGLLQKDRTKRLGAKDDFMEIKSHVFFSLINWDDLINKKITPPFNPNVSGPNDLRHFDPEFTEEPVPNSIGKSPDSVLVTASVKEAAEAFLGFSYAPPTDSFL
As to conditions: at 0.1 µM.

In experiment [3] the target is T1, Serine/threonine-protein kinase Sgk1 (Homo sapiens). As to conditions: at 1 µM.
Experiment [4] deals with T2, Serine/threonine-protein kinase Sgk2 (Homo sapiens) (UniProt Q9HBY8).
T2 sequence (whole entry): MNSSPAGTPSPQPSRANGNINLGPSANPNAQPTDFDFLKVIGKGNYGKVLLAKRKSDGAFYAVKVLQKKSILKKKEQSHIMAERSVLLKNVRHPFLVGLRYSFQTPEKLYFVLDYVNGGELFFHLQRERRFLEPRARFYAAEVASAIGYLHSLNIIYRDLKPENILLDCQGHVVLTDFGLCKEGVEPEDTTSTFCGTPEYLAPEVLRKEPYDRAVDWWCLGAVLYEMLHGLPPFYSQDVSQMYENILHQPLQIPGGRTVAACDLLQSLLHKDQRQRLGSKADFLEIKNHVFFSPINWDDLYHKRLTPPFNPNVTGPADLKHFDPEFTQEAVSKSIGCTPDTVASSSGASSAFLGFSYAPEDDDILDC
The settings on record: at 0.1 µM.

Experiment [5] addresses T2, Serine/threonine-protein kinase Sgk2 (Homo sapiens). As to conditions: at 1 µM.
Experiment [6] deals with T3, Serine/threonine-protein kinase Sgk3 (Homo sapiens) (UniProt Q96BR1).
T3 sequence (whole entry): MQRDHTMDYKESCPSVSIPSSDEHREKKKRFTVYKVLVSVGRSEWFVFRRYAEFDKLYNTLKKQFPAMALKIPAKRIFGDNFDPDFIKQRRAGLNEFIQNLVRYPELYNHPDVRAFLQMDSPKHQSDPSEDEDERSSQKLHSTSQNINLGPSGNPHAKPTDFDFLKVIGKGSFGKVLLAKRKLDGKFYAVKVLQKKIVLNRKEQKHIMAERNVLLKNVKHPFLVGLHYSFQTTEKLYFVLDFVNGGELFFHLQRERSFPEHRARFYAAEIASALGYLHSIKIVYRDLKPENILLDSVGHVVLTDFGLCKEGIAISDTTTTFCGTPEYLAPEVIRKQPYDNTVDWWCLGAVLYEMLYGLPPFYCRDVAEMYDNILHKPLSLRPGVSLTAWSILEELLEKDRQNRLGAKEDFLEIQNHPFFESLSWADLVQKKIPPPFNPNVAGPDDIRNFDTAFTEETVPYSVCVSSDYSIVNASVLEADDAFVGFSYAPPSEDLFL
As to conditions: at 0.1 µM.

Experiment [7] addresses T3, Serine/threonine-protein kinase Sgk3 (Homo sapiens). The settings on record: at 1 µM.
Experiment [8] addresses 5'-AMP-activated protein kinase catalytic subunit alpha-1 (Homo sapiens) (UniProt Q13131). The settings on record: at 0.1 µM.
The target is the same in experiment [9]. As to conditions: at 1 µM.
In experiment [10] the target is 5'-AMP-activated protein kinase catalytic subunit alpha-2 (Homo sapiens) (UniProt P54646). The settings on record: at 0.1 µM.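 Note: mean inhibition measured on the AMPK complex of alpha2, beta1 and gamma1 subunits.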

The term inhibition denotes the drop in the measured response relative to a control, in per cent.

Ribosomal protein S6 kinase alpha-6 (Homo sapiens), sequence (Q9UK32 whole entry): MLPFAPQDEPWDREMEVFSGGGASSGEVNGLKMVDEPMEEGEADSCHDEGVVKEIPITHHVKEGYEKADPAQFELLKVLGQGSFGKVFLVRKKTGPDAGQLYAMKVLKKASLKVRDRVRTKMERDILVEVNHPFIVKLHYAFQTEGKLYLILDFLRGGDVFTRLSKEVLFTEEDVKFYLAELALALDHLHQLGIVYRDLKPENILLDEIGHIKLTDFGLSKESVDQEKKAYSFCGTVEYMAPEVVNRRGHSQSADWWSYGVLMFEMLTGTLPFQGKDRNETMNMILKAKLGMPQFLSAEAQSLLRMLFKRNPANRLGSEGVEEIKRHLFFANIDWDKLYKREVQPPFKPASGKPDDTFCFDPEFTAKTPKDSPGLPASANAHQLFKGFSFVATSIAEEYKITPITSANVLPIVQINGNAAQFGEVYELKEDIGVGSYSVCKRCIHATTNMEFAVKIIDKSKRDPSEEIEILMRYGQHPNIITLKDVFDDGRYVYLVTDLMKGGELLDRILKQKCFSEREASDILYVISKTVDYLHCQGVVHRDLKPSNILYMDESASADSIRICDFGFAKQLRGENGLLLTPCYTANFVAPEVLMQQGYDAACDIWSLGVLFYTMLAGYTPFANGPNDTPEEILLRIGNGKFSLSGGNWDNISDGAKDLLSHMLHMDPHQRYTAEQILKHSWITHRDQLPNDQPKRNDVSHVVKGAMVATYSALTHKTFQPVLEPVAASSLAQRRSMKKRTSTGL
5'-AMP-activated protein kinase catalytic subunit alpha-2 (Homo sapiens), sequence (P54646 whole entry, looked up): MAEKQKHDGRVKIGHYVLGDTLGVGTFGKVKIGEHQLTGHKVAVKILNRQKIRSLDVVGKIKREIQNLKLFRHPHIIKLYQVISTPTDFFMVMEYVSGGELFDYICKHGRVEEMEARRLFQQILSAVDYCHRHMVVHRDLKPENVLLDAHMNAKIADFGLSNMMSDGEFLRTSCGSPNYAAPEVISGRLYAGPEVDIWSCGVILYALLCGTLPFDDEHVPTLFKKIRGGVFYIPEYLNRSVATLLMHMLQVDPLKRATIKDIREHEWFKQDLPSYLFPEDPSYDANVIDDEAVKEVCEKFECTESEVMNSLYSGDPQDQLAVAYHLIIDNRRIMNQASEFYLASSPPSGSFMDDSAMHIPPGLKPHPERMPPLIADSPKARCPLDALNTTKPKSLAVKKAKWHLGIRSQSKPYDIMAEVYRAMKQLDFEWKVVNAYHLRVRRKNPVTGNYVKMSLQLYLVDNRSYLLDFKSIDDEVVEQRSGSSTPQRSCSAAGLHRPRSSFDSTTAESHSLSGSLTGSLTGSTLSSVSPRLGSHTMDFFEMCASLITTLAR
5'-AMP-activated protein kinase catalytic subunit alpha-1 (Homo sapiens), sequence (Q13131 whole entry, looked up): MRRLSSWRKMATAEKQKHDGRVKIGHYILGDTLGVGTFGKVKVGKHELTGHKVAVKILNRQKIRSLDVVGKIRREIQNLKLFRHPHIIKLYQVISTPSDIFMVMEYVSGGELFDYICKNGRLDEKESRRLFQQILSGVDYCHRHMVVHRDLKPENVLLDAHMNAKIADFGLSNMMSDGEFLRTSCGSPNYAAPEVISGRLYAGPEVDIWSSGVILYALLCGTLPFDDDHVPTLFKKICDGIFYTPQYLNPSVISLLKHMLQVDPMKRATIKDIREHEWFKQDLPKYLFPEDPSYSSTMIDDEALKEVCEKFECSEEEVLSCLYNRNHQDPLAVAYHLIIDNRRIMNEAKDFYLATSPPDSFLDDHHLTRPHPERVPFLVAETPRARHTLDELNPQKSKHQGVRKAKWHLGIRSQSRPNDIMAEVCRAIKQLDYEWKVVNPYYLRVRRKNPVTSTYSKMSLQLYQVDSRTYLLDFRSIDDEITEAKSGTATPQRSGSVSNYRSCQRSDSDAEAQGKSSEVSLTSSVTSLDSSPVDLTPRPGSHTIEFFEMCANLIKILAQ

As to `NCc1ccc(-n2c(-c3nonc3N)nc3cnccc32)cc1`, the inhibition in experiment [1] turned out to be 36.2%; in [2], 5.32%; in experiment [3], 11.7%; in experiment [4], 5.18%; in experiment [5], 17.3%; in [6], 3.68%. In addition, the inhibition in [7] is 28.2%; in experiment [8], 5.3%; in experiment [9], 7.27%; in [10] it was 6.07%.

For the compound `CN(C)CCOc1ccc(-c2cc(-c3ccc4c(c3)CCC4=NO)c(-c3ccncc3)o2)cc1`, the inhibition in [1] was -1.99%; in [2], 1.28%; in [3] it was 0.73%; in [4], -2.26%; in experiment [5], 2.64%; in experiment [6], 1.69%. The inhibition was -4.66% in experiment [7], -1.39% in experiment [8], -0.8% in experiment [9] and 0.73% in [10].

With `O=C(NCC1CC1)c1ccc(-c2cccc(C(=O)NC3CC3)c2)cc1`, the inhibition in experiment [1] was determined as 0.61%; in experiment [2] it was 0.99%; in experiment [3] it was 0.82%; in experiment [4], 0.58%; in experiment [5], 3.1%; in [6], 1.28%. The inhibition amounted to 1.29% in experiment [7], 2.2% in experiment [8], 3.29% in experiment [9] and 0.26% in experiment [10].

`COc1cc(C)c(N(C)C(=O)CN(C)C)cc1Nc1nc(Nc2cccc(F)c2C(N)=O)c2cc[nH]c2n1`: the inhibition was 4.74% in experiment [1]; 1.3% in experiment [2]; 0.1% in experiment [3]; -3% in experiment [4]; 3.7% in experiment [5]; 0.02% in experiment [6]. In addition, the inhibition was 0.78% in experiment [7], 1.44% in experiment [8], 0.94% in [9] and -0.28% in experiment [10].

As for `O=C(Nc1n[nH]c2nc(-c3ccc(O)cc3)c(Br)cc12)C1CC1`, the inhibition amounted to 59.7% in experiment [1]; 3.83% in experiment [2]; 12.1% in experiment [3]; 6.54% in experiment [4]; 24.8% in experiment [5]; 5.88% in experiment [6]. For the same compound, the inhibition in experiment [7] amounted to 16.7%; in experiment [8] it was 5.78%; in [9], 20.1%; in [10], 4.36%.

Consider `O=C(Nc1ccc(Oc2ccc3[nH]c(NC(=O)c4ccccc4)nc3c2)cc1)Nc1cc(C(F)(F)F)ccc1F`, for which the inhibition was determined as 2.72% in [1]; 1.68% in experiment [2]; 3.96% in [3]; 2.66% in experiment [4]; 4.13% in experiment [5]; 1.78% in experiment [6]. Besides, the inhibition in experiment [7] came out at 2.24%; in [8], 2.87%; in experiment [9], 2.98%; in experiment [10], 0.79%.

As for `C#Cc1cccc(Nc2ncnc3ccc(OCCCCNCCS(C)(=O)=O)cc23)c1`, the inhibition in [1] stood at 3.55%; in experiment [2], 3.74%; in [3] it was 5.99%; in experiment [4] it was 3.88%; in [5] it was 4.33%; in experiment [6] it was 3.82%. Besides, the inhibition in experiment [7] came to 4.46%; in [8], 4.2%; in [9], 6.4%; in experiment [10] it was 4.13%.

As for `Fc1ccc(-c2c(-c3ccncc3)nc3n2CCS3)cc1`, the inhibition in [1] is 2.25%; in experiment [2] it was 3.2%; in experiment [3], 4.05%; in [4], 1.42%; in [5], 3.7%; in [6], 1.96%. Moreover, the inhibition worked out at 5.06% in experiment [7], 3.33% in experiment [8], 6.81% in [9] and 3.93% in experiment [10].

`COc1cc(N2CCN(C(C)C)CC2)ccc1Nc1nc(Nc2ccc(F)cc2C(=O)NC[C@@H](O)CO)c2cc[nH]c2n1`: the inhibition in [1] is 8.27%; in experiment [2] it was 4.42%; in experiment [3], 7.18%; in experiment [4] it was 2.67%; in experiment [5], 4.33%; in experiment [6], 2.59%. Besides, the inhibition in experiment [7] amounted to 6.24%; in experiment [8], 4.23%; in [9], 5.78%; in experiment [10] it was 2.37%.

Turning to `CN(C)CCCNc1nccc(-c2c(-c3ccc(F)cc3)nn3cc(C(F)(F)F)ccc23)n1`, the inhibition in experiment [1] stood at 2.42%; in experiment [2], 1.95%; in experiment [3], 2.09%; in [4], 2.67%; in [5], 1.75%; in [6] it was 1.92%. Also, the inhibition was found to be 0.78% in [7], 1.32% in experiment [8], 1.37% in [9] and 0.22% in experiment [10].

Regarding `COc1cc2ncn(-c3cc(OCCc4ccccc4)c(C(N)=O)s3)c2cc1OC`, the inhibition was 2.25% in experiment [1]; 0.21% in experiment [2]; 3.41% in [3]; -0.42% in experiment [4]; -1.95% in experiment [5]; 2.58% in [6]. Also, the inhibition worked out at 2.59% in experiment [7], 2.79% in [8], 4.42% in [9] and 1.45% in experiment [10].

For the compound `CCc1ccc(Oc2nccc(-c3c(-c4ccc(F)cc4)ncn3C3CCNCC3)n2)cc1`, the inhibition in [1] is 3.1%; in [2], -1.02%; in experiment [3], 1.21%; in [4], -0.69%; in experiment [5], 1.93%; in experiment [6], -0.71%. For the same compound, the inhibition amounted to 1.87% in experiment [7], 5.5% in [8], 8.69% in [9] and 5.08% in experiment [10].

Turning to `FC(F)(F)c1cccc(Nc2nccc(-c3cnn4nc(-c5ccccc5)ccc34)n2)c1`, the inhibition in experiment [1] turned out to be 0.82%; in experiment [2], 2.37%; in experiment [3] it was 2.67%; in [4], 1.96%; in [5], 1.95%; in experiment [6], 2.7%. Further, the inhibition in experiment [7] is 1.72%; in [8] it was 1.9%; in [9], 1.87%; in experiment [10] it was -0.41%.

On to `O=C(Nc1n[nH]c2nc(-c3ccco3)ccc12)C1CC1`, for which the inhibition is 0.71% in experiment [1]; 2.03% in experiment [2]; 0.33% in [3]; 0.71% in [4]; 0.28% in [5]; -0.55% in experiment [6]. Moreover, the inhibition in experiment [7] is 1.28%; in [8], -0.2%; in [9], 1.85%; in experiment [10] it was 1.32%.

As to `CN(C)c1ccc2c(c1)/C(=C/Nc1ccc(S(N)(=O)=O)cc1)C(=O)N2`, the inhibition in [1] is 20.9%; in experiment [2] it was 2.27%; in experiment [3], 5.38%; in experiment [4] it was 0.91%; in [5] it was -1.11%; in experiment [6], 1.07%. In addition, the inhibition in experiment [7] is -1.85%; in experiment [8], 10.2%; in [9], 44.5%; in [10], 7.02%.

In the case of `CCC(=O)Nc1ccc(C)c(-c2ccc(C(=O)NCC3CC3)cc2)c1`, the inhibition in [1] worked out at 1.25%; in [2], 1.88%; in experiment [3], 2.02%; in [4] it was 1.32%; in experiment [5], 0.49%; in experiment [6] it was 2.14%. Moreover, the inhibition in experiment [7] stood at 2.43%; in [8] it was 1.31%; in experiment [9], 2.54%; in [10], 4.95%.

On to `O=C1NC(=O)C(c2cccc(Cl)c2)=C1Nc1ccc(Cl)c(C(=O)O)c1`, for which the inhibition came to 3.09% in [1]; 3.35% in experiment [2]; 8.21% in experiment [3]; 0.84% in experiment [4]; 3.07% in experiment [5]; 2.77% in experiment [6]. Moreover, the inhibition in experiment [7] is 4.64%; in experiment [8] it was 3.69%; in experiment [9], 3.89%; in [10] it was -0.69%.
